PubChem BioAssay (EPA / NIEHS)
Results filed as inconclusive are left out. Activity calls are given as the source filed them. Rule for the calls: active = hit-call score of the fitted dose curve at least 0.9, where 1 is the maximum; inconclusive = response in the unintended direction; inactive = score below 0.9.

target: Androgen receptor (Homo sapiens) (UniProt P10275); assay: ATG_AR_TRANS: Attagene TRANS-FACTORIAL HepG2 Assay for human Androgen Receptor (AR) (AID 2282973); details: HepG2 Attagene TRANS-FACTORIAL AR reporter transcription
How it was run: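 Transfected HepG2, 24 h treatment, chimeric NR-Gal4 driving GAL4-UAS reporters. mRNA induction by RT-PCR/capillary electrophoresis fluorescence; DMSO as negative control and baseline.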

Sequence of Androgen receptor (Homo sapiens) (P10275 whole entry, looked up, the tested form may be a part): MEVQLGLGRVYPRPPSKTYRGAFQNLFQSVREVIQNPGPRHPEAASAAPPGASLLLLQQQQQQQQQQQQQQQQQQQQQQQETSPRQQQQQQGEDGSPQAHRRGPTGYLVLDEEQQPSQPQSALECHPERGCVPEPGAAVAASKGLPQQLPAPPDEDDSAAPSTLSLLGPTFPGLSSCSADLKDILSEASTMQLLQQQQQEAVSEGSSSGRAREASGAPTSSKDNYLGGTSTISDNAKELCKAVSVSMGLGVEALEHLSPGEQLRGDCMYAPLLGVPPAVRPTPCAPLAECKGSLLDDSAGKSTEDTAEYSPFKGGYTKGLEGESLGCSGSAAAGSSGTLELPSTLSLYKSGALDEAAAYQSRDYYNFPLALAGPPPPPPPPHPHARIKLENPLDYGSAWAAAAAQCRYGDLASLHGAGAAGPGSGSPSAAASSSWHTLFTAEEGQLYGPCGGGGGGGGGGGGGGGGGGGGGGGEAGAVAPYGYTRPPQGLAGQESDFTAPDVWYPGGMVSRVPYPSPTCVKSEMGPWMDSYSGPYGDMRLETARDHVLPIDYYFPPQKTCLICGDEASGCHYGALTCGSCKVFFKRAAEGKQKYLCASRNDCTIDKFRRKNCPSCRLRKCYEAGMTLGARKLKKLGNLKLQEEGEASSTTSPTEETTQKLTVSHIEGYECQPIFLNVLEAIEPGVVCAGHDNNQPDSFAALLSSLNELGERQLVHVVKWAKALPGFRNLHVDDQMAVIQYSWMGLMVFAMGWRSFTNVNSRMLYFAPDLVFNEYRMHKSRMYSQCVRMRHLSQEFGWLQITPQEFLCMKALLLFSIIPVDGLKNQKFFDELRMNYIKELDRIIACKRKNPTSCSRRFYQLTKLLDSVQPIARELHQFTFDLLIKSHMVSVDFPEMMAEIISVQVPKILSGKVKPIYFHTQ

Q: With `C=C(C)C(=O)OCCOC(=O)C(=C)C` as the compound, how does the outcome read?
A: Its outcome is “inactive”.

Q: For `CCCC(=O)OCC(COC(=O)CCC)OC(=O)CCC`, which outcome is on record?
A: The outcome was “inactive”.

Q: For `CCCCCCCC(=O)OCCCCCC`, which outcome is on record?
A: The outcome was “inactive”.

Q: For `C=CC(=O)OCCOC(=O)C=C`, which outcome is on record?
A: Its outcome is “inactive”.

Q: `Nc1ccc(N)c2c1C(=O)c1ccccc1C2=O` was tested. Which outcome did it give?
A: The outcome was “inactive”.

Q: How did the outcome turn out when `FC(F)(F)N1C(F)(F)C(F)(F)OC(F)(F)C1(F)F` was run?
A: Its outcome is “inactive”.

Q: Which outcome does the source give for `CC(Oc1cc(Cl)ccc1Cl)C(=O)O` (stereo not given) here?
A: Its outcome is “inactive”.

Q: For `OCCN1CN(CCO)CN(CCO)C1`, which outcome is on record?
A: The outcome was “inactive”.

Q: With `CCCCNc1ccc(NCCCC)c2c1C(=O)c1ccccc1C2=O` as the compound, how does the outcome read?
A: The outcome was “inactive”.

Q: How did the outcome turn out when `COCC1CCC(CO)CC1` (stereo not given) was run?
A: The outcome was “inactive”.

Q: For `O=[N+]([O-])c1ccc(CO)cc1`, which outcome is on record?
A: Its outcome is “inactive”.

Q: How did the outcome turn out when `Cc1cccc(C)n1` was run?
A: The outcome was “inactive”.

Q: Which outcome does the source give for `Cc1ccc(C)c(OCCCC(C)(C)C(=O)O)c1` here?
A: Its outcome is “inactive”.

Q: Which outcome does the source give for `COC(F)(F)C(F)(C(F)(F)F)C(F)(F)F` here?
A: The outcome was “inactive”.

Q: How did the outcome turn out when `CC(C)CCCC(C)CCO` (stereo not given) was run?
A: Its outcome is “inactive”.

Q: With `CC1CCC(CO)CC1` (stereo not given) as the compound, how does the outcome read?
A: Its outcome is “inactive”.

Q: `CO[Si](CCCNCCN)(OC)OC` was tested. Which outcome did it give?
A: Its outcome is “inactive”.

Q: How did the outcome turn out when `Cc1ccc2ccc3ccc(C)cc3c2c1` was run?
A: The outcome was “inactive”.

Q: `Cc1cccc(C(=O)O)c1` was tested. Which outcome did it give?
A: The outcome was “inactive”.

Q: How did the outcome turn out when `CC=C(C)C=CC=C(C)C` was run?
A: Its outcome is “inactive”.

Q: `C=CC(=O)OCC(CO)(COCC(COC(=O)C=C)(COC(=O)C=C)COC(=O)C=C)COC(=O)C=C` was tested. Which outcome did it give?
A: The outcome was “inactive”.

Q: `CC(=O)c1ccc[nH]1` was tested. Which outcome did it give?
A: The outcome was “inactive”.

Q: For `OC[C@H]1O[C@@H](O[C@H]2[C@H](O)[C@@H](O)[C@H](O)O[C@@H]2CO)[C@H](O)[C@@H](O)[C@H]1O`, which outcome is on record?
A: The outcome was “inactive”.

Q: How did the outcome turn out when `Nc1cc([N+](=O)[O-])ccc1O` was run?
A: Its outcome is “inactive”.

Q: With `O=C(Cl)c1ccc(Cl)cc1Cl` as the compound, how does the outcome read?
A: Its outcome is “inactive”.

Q: With `CC(O)COc1ccccc1` (stereo not given) as the compound, how does the outcome read?
A: Its outcome is “inactive”.

Q: With `CCCCCCCCCCCCOCCO` as the compound, how does the outcome read?
A: Its outcome is “inactive”.

Q: How did the outcome turn out when `CC1CNCC(C)O1` (stereo not given) was run?
A: Its outcome is “inactive”.

Q: For `CC1COCc2cc3c(cc21)C(C)(C)C(C)C3(C)C` (stereo not given), which outcome is on record?
A: The outcome was “inactive”.

Q: With `CCOC(=O)OC(=O)OCC` as the compound, how does the outcome read?
A: The outcome was “inactive”.

Q: For `C=C1CC[C@H]2O[C@]2(C)CC[C@@H]2[C@@H]1CC2(C)C`, which outcome is on record?
A: The outcome was “inactive”.

Q: For `CC(C)CCCCCCc1ccc(OCCOCCO)cc1`, which outcome is on record?
A: The outcome was “inactive”.

Q: How did the outcome turn out when `CC(=O)c1ccc(S(=O)(=O)NC(=O)NC2CCCCC2)cc1` was run?
A: The outcome was “inactive”.

Q: For `NCC1CCCC(CN)C1` (stereo not given), which outcome is on record?
A: Its outcome is “inactive”.

Q: Which outcome does the source give for `O=CC(F)(F)C(F)(F)C(F)(F)F` here?
A: The outcome was “inactive”.

Q: `CCc1c(C)cc(N)c(CC)c1N` was tested. Which outcome did it give?
A: The outcome was “inactive”.

Q: Which outcome does the source give for `CCc1cccc(C)c1N` here?
A: The outcome was “inactive”.

Q: For `CC(=O)C=O`, which outcome is on record?
A: Its outcome is “inactive”.

Q: For `NCC(F)(F)C(F)(F)C(F)(F)C(F)(F)C(F)(F)C(F)(F)C(F)(F)C(F)(F)F`, which outcome is on record?
A: Its outcome is “inactive”.

Q: Which outcome does the source give for `Brc1cc(Br)c(Oc2c(Br)cc(Br)c(Br)c2Br)cc1Br` here?
A: The outcome was “inactive”.
